# Sampled rows, rich in hits. Any-hit rate of the full collection: about 1.6%.
# Giardia kill – kills Giardia lamblia. Giardia lamblia trophozoite viability. activity change, % at 7.66 µM, hits read low. 340,000 compounds, 0.15% hits. AID 540267; in the data active = activity change below about -80%; inconclusive = between about -30% and that limit;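 also: parasites exposed to compound for two days anaerobically before the ATP read; % is scaled to controls: 0 for no effect and ±100 for the full control effect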
#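 Viability, read as ATP luminescence: trophozoites at 100 cells/well, compound added, 48 hrs anaerobic at 37 deg C, then 15-30 min room-temperature development before reading.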
# gsp agonist – agonists of gsp mutant (McCune-Albright syndrome); Potency, µM (series often up to 76.9 µM), for inactives: at the highest dose activation (cAMP increase), usual class: activators; 340,000 compounds, 0.13% hits; gsp mutant cells, cAMP HTRF, 30 min; active = well fitted activation curve with a large enough effect; inconclusive = small, poorly fitted or top-dose-only effect, or another doubt; inactive = no such curve, though single readings can be large or run the other way; cell line not stated here;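 also: phosphodiesterase inhibitor Ro 20-1724 added with compounds to block cAMP breakdown; potency is read from the fitted curve at half-maximal effect; nearly all actives have a fitted effect of over 60% in size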
#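 Cells stably selected in G418 were plated at 2000/well, grown 16-24 hr, then given compounds in DMSO with the PDE inhibitor […] (300 uM solution added) for 30 min at 37C; cAMP was read by HTRF.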
# RXFP1 agonist – activates the human relaxin receptor RXFP1. Q9HBX9. HEK293T-RXFP1 cAMP TR-FRET, 30 min; response scale: percent of porcine relaxin response, buffer zero. Potency, µM (doses to about 57.5 µM), without a hit: top-dose activation, most hits filed as activators. 370,000 compounds, 0.3% hits. AID 2676; active = well fitted activation curve with a large enough effect; inconclusive = small, poorly fitted or top-dose-only effect; also: potency is read from the fitted curve at half-maximal effect; % is scaled to controls: 0 for no effect and ±100 for the full control effect; nearly all actives have a fitted effect of over 60% in size
# Target sequence (Q9HBX9 whole entry, looked up): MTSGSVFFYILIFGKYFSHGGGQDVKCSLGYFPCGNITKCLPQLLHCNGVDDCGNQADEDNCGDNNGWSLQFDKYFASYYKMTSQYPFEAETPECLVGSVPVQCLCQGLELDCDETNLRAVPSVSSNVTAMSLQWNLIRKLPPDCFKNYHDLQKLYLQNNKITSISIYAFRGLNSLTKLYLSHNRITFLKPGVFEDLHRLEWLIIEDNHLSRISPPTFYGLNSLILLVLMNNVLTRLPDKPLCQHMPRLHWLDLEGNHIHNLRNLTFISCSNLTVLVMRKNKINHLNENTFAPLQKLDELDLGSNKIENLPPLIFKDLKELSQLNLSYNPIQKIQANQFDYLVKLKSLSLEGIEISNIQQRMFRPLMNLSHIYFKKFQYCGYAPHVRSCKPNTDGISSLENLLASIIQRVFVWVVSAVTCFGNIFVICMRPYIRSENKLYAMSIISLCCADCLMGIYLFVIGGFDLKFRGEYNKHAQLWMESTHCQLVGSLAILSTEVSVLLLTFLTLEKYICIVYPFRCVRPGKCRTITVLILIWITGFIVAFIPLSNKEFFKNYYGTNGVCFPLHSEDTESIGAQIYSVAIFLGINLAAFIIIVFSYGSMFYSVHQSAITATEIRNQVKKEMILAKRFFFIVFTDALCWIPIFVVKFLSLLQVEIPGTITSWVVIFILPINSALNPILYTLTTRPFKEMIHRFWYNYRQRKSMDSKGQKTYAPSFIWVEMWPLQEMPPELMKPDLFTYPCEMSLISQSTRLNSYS
#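 Agonist response is measured as cAMP accumulation in an RXFP1-transfected HEK293T line under PDE4 inhibition. Values are scaled between buffer-only and 29 nM porcine relaxin, and EC50s come from standard Hill equation fits.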
# FBPA coupling cs – inhibits coupling enzyme system, counter-screen for aldolase hits | 290,000 compounds, 0.67% hits | activity change, negative = inhibition, % at 58.2 µM, hits read low | coupling enzyme system counterscreen, AmpLite Red fluorescence; in the data active = activity change below about -30%; also: % is scaled to controls: 0 for no effect and ±100 for the full control effect
#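 Activity here indicates interference with the coupling reaction, not aldolase inhibition. Compounds at 57.5 uM final met coupling enzymes for 10 min at RT; substrate and AmpLite Red detection followed, with a 525/598 nm fluorescence read after 20 min.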
# gsp antag – antagonizes gsp, the McCune-Albright syndrome mutation; gsp-mutant cells, cAMP HTRF, 30 min; Potency, µM (titrated, usually from 76.9 µM), for the others: at the highest dose activity change, negative = inhibition, usual class: inhibitors; 340,000 compounds, 0.4% hits; AID 624288; calls by dose curve; cell line not stated here;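 also: intracellular cAMP measured with PDE inhibitor Ro 20-1724 present during compound exposure; potency is read from the fitted curve at half-maximal effect; % is scaled to controls: 0 for no effect and ±100 for the full control effect; nearly all actives have a fitted effect of over 65% in size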
#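 HTRF cAMP read-out (cAMP-d2 plus anti-cAMP antibody-K in lysis buffer, 30 min RT). Before lysis, cells are exposed to compounds with […] for 30 min at 37C in DPBS containing Ca/Mg, BSA and Tween 20.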
# RXFP1 antag – blocks the human relaxin receptor RXFP1 | 350,000 compounds, 0.59% hits | activity change, negative = inhibition, % at 57.5 µM | AID 1259400 | Q9HBX9 | HEK293-RXFP1, relaxin-stimulated cAMP HTRF, 30 min; hits give low values;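 active = activity change of -60% or lower, but not beyond a set lower limit; inconclusive = change between -60% and -40%, or beyond the set limit; inactive = change above -40%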; also: % is scaled to controls: 0 for no effect and ±100 for the full control effect
# Numbers without * were called inactive; ? = inconclusive; nt = not tested or not shown; [ ] = remark or other dose.
SMILES,Giardia kill,gsp agonist,RXFP1 agonist,FBPA coupling cs,gsp antag,RXFP1 antag
COc1ccc(-n2c(C)cc(C(=O)COc3ccc(C)nc3[N+](=O)[O-])c2C)cc1,-80.8*,-53.8%,0.9%,-4.6,4.2%,-1.6
COc1ccc(OCc2cc(C(=O)N3CCC(OC)CC3)no2)c2ccccc12,5.2,-21.0%,0.7%,nt,-11.3%,-13.2
COc1cc(C2c3c(-c4ccccc4O)n[nH]c3C(=O)N2CCO)ccc1OCc1ccccc1 (stereo not given),nt,nt,0.3%,nt,nt,-5.9
COc1ccc([N+](=O)[O-])cc1/C=N/NC(=O)/C(=C\c1cccs1)NC(=O)c1ccccc1,0.1,-31.6%,-0.1%,-41.7*,-19.2%,-12.0
COc1ccc(S(=O)(=O)N2CCN(CC(=O)c3[nH]c(C)c(C(C)=O)c3C)CC2)cc1OC,14.5,1.9%,2.7%,nt,?,0.9
O=C1CCCC2=C1C(c1ccc(O)c(O)c1)c1c(ccc3ncccc13)N2 (stereo not given),-0.9,-5.0%[15.4 µM],0.6%,-72.3*,-12.8%,-2.4
CCS(=O)(=O)Nc1ccc(C2=NN(C(=O)c3ccco3)C(c3cccs3)C2)cc1 (stereo not given),17.7,2.7%[15.4 µM],1.6%,nt,?,-16.9
COc1cc2c(=O)[nH]c3cc([N+](=O)[O-])ccc3c2cc1[N+](=O)[O-],nt,9.8%,nt,nt,nt,4.0
COc1ccc(N=C(C)C2=C(O)c3ccccc3C2=O)cc1,-12.4,6.6%,-0.1%,-0.1,-55.4%,nt
COCCNC(=O)c1c(N)n(-c2cccc(C)c2)c2nc3ccccc3nc12,14.7,17.3%,3.6%,-38.1*,-20.0%,-5.1
FC(F)(F)c1cnc(Sc2nc3nccc(-c4ccc(Cl)cc4)n3n2)c(Cl)c1,-7.0,-12.8%,1.4%,-55.4*,-0.6%,-0.8
COc1ccc(N/N=C(/C#N)S(=O)(=O)c2nsc(C)c2C#N)cc1,16.8,16.9%,3.6%,12.3,-20.6%,-1.8
CC(C)C(=O)N1CCN(c2ccc(NC(=O)c3cccs3)cc2Cl)CC1,-8.2,-20.8%,-2.2%,-6.0,28.2µM*,-8.1
COc1ccc(N2CCCC2)c(NC(=O)c2ccc([N+](=O)[O-])o2)c1,-85.9*,-2.3%[15.4 µM],-0.6%,-1.8,-4.4%,2.5
C=CCN1c2ccccc2[C@]23C[C@@H](C(=O)OC)N(C(=O)COCc4ccccc4)C2=NC(C(=O)OC)=C(C(=O)OC)[C@H]13,nt,nt,nt,0.8,nt,nt
CCn1c(SCC(=O)NC(=O)NCc2ccco2)nc2sc(C)c(C)c2c1=O,-4.6,?,-2.8%,8.2,-5.4%,-69.4*
COc1ccc(-n2c(Cc3cccs3)nnc2SCC(=O)Nc2ccc3c(c2)OCCO3)cc1,9.9,-27.8%,2.4%,4.8,31.6µM*,-16.7
O=C(O)c1ccccc1O[C@@H]1O[C@H](C(=O)O)[C@@H](O)[C@H](O)[C@H]1O,nt,nt,nt,2.1,nt,nt
CN1C2CCC1CC(NC(=O)n1c(=O)[nH]c3ccccc31)C2 (stereo not given),nt,nt,nt,nt,nt,12.3
COc1ccc2nc3ccccc3nc2c1N,-3.9,9.1%[15.4 µM],0.6%,-5.9,?,-23.2
CC(C)c1ccc(-c2c(C#N)c(N)nc(SCC(=O)N3CCCCC3)c2C#N)cc1,-13.2,?,22.4µM*,3.4,37.8%,9.4
Cc1ccccc1S(=O)(=O)N1CCN(c2nc(-c3cccs3)nc3ccccc23)CC1,6.0,nt,nt,nt,nt,nt
Cc1ccc2c(CN3CCCc4ccccc43)cc(=O)oc2c1C,-5.6,-0.8%,4.6%,-52.6*,2.1%,-2.6
COc1cc2c(cc1NC(=O)CSc1ccccc1)oc1ccccc12,4.5,17.4%,2.1%,-4.1,?,-14.7
CCOC(=O)CN1C(=O)C(O)(c2c(C)[nH]c3ccccc23)c2ccccc21 (stereo not given),10.5,-12.8%,-0.5%,-30.2*,12.6%,5.6
SMILES,Giardia kill,gsp agonist,RXFP1 agonist,FBPA coupling cs,gsp antag,RXFP1 antag
C=CC1=C2C=C(C3CC3)N(Cc3ccccc3)C=C2C(=O)C(C)(OC(=O)c2ccco2)C1=O (stereo not given),nt,nt,nt,-35.9*,nt,nt
Nc1c(C(=O)NCc2ccco2)c2nc3ccccc3nc2n1CCc1ccc(F)cc1,-16.2,19.2%,6.3%,-34.0*,-22.1%,-30.0
CC12C(=O)N(c3nccs3)C(=O)C1(C)C1CCC2O1 (stereo not given),-6.4,-36.5%[15.4 µM],nt,nt,6.3%,-1.0
CCOc1ccc(NC(=O)CSc2nnc3c(n2)[nH]c2ccc(S(=O)(=O)N(C)C)cc23)cc1,3.7,nt,nt,nt,nt,nt
CCc1ccc(C(O)(C(C)C)C(CN2CCOCC2)c2ccccc2)cc1 (stereo not given),1.5,-0.4%,-0.8%,-0.2,-8.7%,-78.1*
Cc1cc(C)n(-c2ncc3c(n2)N(CCO)CCOC3=O)n1,2.8,18.2%,-0.3%,0.7,1.9%,3.4
COc1ccc(OC)c(NC(=O)CSc2ncnc3c2cnn3-c2ccccc2Cl)c1,-9.4,-18.8%,1.7%,-1.3,2µM*,-3.8
COc1ccc(-c2nc3ccc(C)cn3c2NCc2ccccc2)cc1SC1CCCCC1,3.4,nt,15.7%,nt,35.5µM*,nt
COc1cccc([C@@H]2Oc3ccc(Br)cc3C[C@H]2OC(=O)Nc2cc(OC)c(OC)c(OC)c2)c1,nt,nt,nt,3.5,nt,nt
Oc1ccc(N=Cc2ccc(-c3cccs3)s2)cc1,-26.7,-3.6%,-0.3%,-50.6*,?,?
COc1cc(C/C=C\c2ccccc2)c(OC)cc1O,nt,nt,nt,-46.8*,nt,nt
Oc1cccc(-c2nnc(-c3cccc(O)c3)nn2)c1,-80.5*,-28.4%,nt,nt,-6.6%,-15.0
CCOC(=O)c1oc2ccc(S(=O)(=O)n3nc(-c4cc(OC)cc(OC)c4)cc3N)cc2c1C,nt,nt,-0.6%,nt,nt,nt
N#Cc1c(NC(=O)c2ccc(Br)o2)n(-c2ccccc2)c2nc3ccccc3nc12,9.9,10.5%,13.1%,-31.1*,-8.3%,-4.7
O=C(CN1C(=O)c2ccccc2C1=O)Nc1ccc(S(=O)(=O)N2CCOCC2)cc1,?,-8.1%,2.3%,1.2,-1.2%,-81.7*
O=C(Cc1ccccc1[N+](=O)[O-])c1ccc2c(c1)OCO2,10.3,-14.1%,nt,nt,0.7%,-2.6
Cc1ccc(S(=O)(=O)Oc2cccc(/C=N/n3cnnc3)c2)cc1,17.5,?,-0.4%,-20.7,3.2%,nt
CCN(CC)c1ncnc2ccc(Br)cc12,-9.3,17.8µM*,11.1%,nt,1.2%,10.6
CCCCOC(=O)CCCCCCCCC(=O)OCCCC,nt,nt,nt,nt,nt,-18.4
O=S(=O)(Nc1nc2ccccc2nc1Nc1cccc(S(=O)(=O)N2CCCCC2)c1)c1ccccc1,-10.7,-45.3%,0.4%,4.5,35.5µM*,-20.3
CC(C)c1ccc(NC(=O)NCc2ccccn2)cc1,-6.7,3.6%,1.3%,-0.3,9.3%,-5.1
